# Activity calls are given as the source filed them. The calls were made as follows: active = hit-call score of the fitted dose curve at least 0.9, where 1 is the maximum; inactive = score below 0.9.
# Experiments:
# [1] = ATG_E_Box_CIS: Attagene CIS-FACTORIAL HepG2 Assay for human Enhancer Box (E-box) (AID 2282936); details: HepG2 E-box cis-reporter transcription, actives raise or lower the signal
# Method in brief: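 Endogenous transcription factor activity was sensed in human HepG2 liver cells through transfected cis-promoter reporter units. After 24 h of dosing, total RNA was reverse-transcribed and reporter cDNA resolved by capillary electrophoresis.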
# [2] = ATG_M_61_CIS: Attagene CIS-FACTORIAL HepG2 Assay for M61 Transcription Factor (Internal Marker) (AID 2282937); details: HepG2 Attagene CIS-FACTORIAL M61 internal marker reporter; actives raise or lower the signal
# Method in brief: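 Using transiently transfected HepG2 liver cells, reporter transcript levels were assessed 24 h post-dosing by RT-PCR and capillary electrophoresis. Changes in either direction were fitted relative to DMSO controls.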
# [3] = ATG_EGR_CIS: Attagene CIS-FACTORIAL HepG2 Assay for human Early Growth Response 1 (EGR1) (AID 2282938); details: HepG2 Attagene CIS-FACTORIAL EGR reporter mRNA; actives raise or lower the signal
# Method in brief: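 Fluorescent capillary-electrophoresis signal of reporter cDNA fragments serves as read-out. HepG2 cells bear transiently transfected cis-promoter reporter units and are exposed 24 h; gain- or loss-of-signal is fitted against DMSO.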
# [4] = ATG_M_19_CIS: Attagene CIS-FACTORIAL HepG2 Assay for M19 Transcription Factor (Internal Marker) (AID 2282939); details: HepG2 Attagene CIS-FACTORIAL M19 internal marker reporter; actives raise or lower the signal
# Method in brief: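 HepG2 cells transiently transfected with cis-regulated multiple reporter transcription units were dosed for 24 h; reporter mRNA was quantified by RT-PCR, 6-FAM primer-extension labelling, HpaI digestion and capillary electrophoresis, with bidirectional fitting against DMSO baseline.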
# [5] = ATG_ERE_CIS: Attagene CIS-FACTORIAL HepG2 Assay for Estrogen Response Element (ERE) (AID 2282940); details: HepG2 ERE cis-reporter, Attagene RNA transcript; actives raise or lower the signal
# Method in brief: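 HepG2 cells transiently transfected with cis-promoter-driven multiplexed reporter transcription units report endogenous TF activity. After 24 h compound exposure, reporter mRNA is quantified by RT-PCR with capillary electrophoresis fluorescence; bidirectional fitting versus DMSO baseline.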
# [6] = ATG_Ets_CIS: Attagene CIS-FACTORIAL HepG2 Assay for human Erythroblast Transformation Specific (ETS) (AID 2282941); details: HepG2 ETS cis-reporter transcription, actives raise or lower the signal
# Method in brief: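 Bidirectional fit versus DMSO of reporter mRNA signal, detected by RT-PCR and capillary electrophoresis in HepG2 cells transiently transfected with cis-element reporters and dosed 24 h.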
# [7] = ATG_FoxO_CIS: Attagene CIS-FACTORIAL HepG2 Assay for human Forkhead box O (FoxO) (AID 2282943); details: HepG2 Attagene cis-reporter, FoxO element, mRNA; actives raise or lower the signal
# Method in brief: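 Values reflect reporter mRNA induction or loss in HepG2 cells 24 h post-dosing, fitted bidirectionally with DMSO as negative control and baseline. Detection used RT-PCR and fluorescence capillary electrophoresis.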
# [8] = ATG_GATA_CIS: Attagene CIS-FACTORIAL HepG2 Assay for human GATA Binding Protein (AID 2282944); details: HepG2 GATA cis-element reporter, Attagene multiplex mRNA; actives raise or lower the signal
# Method in brief: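 HepG2 cells transiently transfected with multiplexed cis-element reporter units reflecting endogenous transcription factor activity; reporter mRNA measured after 24 h dosing by RT-PCR, 6-FAM labeling, HpaI digestion and capillary electrophoresis. Bidirectional fitting versus DMSO baseline.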
# [9] = ATG_GLI_CIS: Attagene CIS-FACTORIAL HepG2 Assay for human Zinc Finger Protein GLI1 (AID 2282945); details: HepG2, Attagene cis-factorial reporter mRNA, GLI element; actives raise or lower the signal
# Method in brief: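 HepG2 cells transiently transfected with cis-promoter multiplexed reporter units report endogenous transcription factor activity. After 24 h chemical exposure, reporter mRNA was quantified by RT-PCR, 6-FAM labelling, HpaI digestion and capillary electrophoresis, with bidirectional fitting against DMSO.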
# [10] = ATG_ISRE_CIS: Attagene CIS-FACTORIAL HepG2 Assay for human Interferon Regulatory Factor 1 (IRF1) binding to an Interferon-Stimulated Response Element (ISRE) (AID 2282948); details: HepG2 ISRE cis-reporter (Attagene), mRNA transcription readout; actives raise or lower the signal
# Method in brief: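 Uses HepG2 liver cells transfected with cis-regulated reporters and measures mRNA 24 h post-dosing through RT-PCR, primer-extension labelling and capillary electrophoresis, with DMSO as negative control.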
# [11] = ATG_M_32_CIS: Attagene CIS-FACTORIAL HepG2 Assay for M32 Transcription Factor (Internal Marker) (AID 2282949); details: HepG2 Attagene cis-factorial M32 reporter, mRNA; actives raise or lower the signal;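 also: background control marker of the multiplexed CIS panel rather than a real target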
# Method in brief: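 HepG2 transfectants (cis-regulated reporter transcription units) dosed 24 h. Reporter mRNA by RT-PCR plus CE, analysed as gain or loss relative to DMSO.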
# [12] = ATG_M_06_CIS: Attagene CIS-FACTORIAL HepG2 Assay for M06 Transcription Factor (Internal Marker) (AID 2282950); details: HepG2 Attagene CIS-FACTORIAL M06 internal marker reporter; actives raise or lower the signal
# Method in brief: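 HepG2 cells transiently transfected with cis-regulated multiple reporter transcription units were exposed to chemical for 24 h; reporter mRNA was quantified by RT-PCR, 6-FAM primer labelling, HpaI digestion and capillary electrophoresis, fitted bidirectionally against DMSO.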
# [13] = molecular target: Hepatocyte nuclear factor 6 (Homo sapiens) (UniProt Q9UBC0); test: ATG_HNF6_CIS: Attagene CIS-FACTORIAL HepG2 Assay for human Hepatocyte Nuclear Factor 6 (HNF6) (AID 2282952); details: HepG2 Attagene cis-factorial HNF6 reporter transcription; actives raise or lower the signal
# Hepatocyte nuclear factor 6 (Homo sapiens), sequence (Q9UBC0 whole entry, looked up, the tested form may be a part): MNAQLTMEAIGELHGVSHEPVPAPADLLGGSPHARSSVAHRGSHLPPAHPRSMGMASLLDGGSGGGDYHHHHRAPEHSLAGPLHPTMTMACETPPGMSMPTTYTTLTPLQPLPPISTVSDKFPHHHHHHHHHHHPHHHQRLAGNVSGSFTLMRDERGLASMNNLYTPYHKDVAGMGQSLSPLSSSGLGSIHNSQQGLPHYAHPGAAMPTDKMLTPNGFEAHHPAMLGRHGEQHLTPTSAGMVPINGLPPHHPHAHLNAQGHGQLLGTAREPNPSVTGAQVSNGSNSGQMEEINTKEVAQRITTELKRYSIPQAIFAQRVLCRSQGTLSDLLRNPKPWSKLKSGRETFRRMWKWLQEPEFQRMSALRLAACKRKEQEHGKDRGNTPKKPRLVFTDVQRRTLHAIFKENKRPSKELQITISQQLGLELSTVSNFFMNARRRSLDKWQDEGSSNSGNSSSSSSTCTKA
# Method in brief: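 Using cis-element reporters in HepG2 liver cells, the assay tracks endogenous factor-driven transcription 24 h post-dosing. Signal comes from 6-FAM-labelled, HpaI-digested RT-PCR fragments, with gain or loss scored against DMSO.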
# [14] = molecular target: Heat shock factor protein 1 (Homo sapiens) (UniProt Q00613); test: ATG_HSE_CIS: Attagene CIS-FACTORIAL HepG2 Assay for human Heat Shock Transcription Factor 1 (HSE) (AID 2282953); details: HepG2 HSE cis-reporter, Attagene RNA transcription; actives raise or lower the signal
# Heat shock factor protein 1 (Homo sapiens), sequence (Q00613 whole entry, looked up): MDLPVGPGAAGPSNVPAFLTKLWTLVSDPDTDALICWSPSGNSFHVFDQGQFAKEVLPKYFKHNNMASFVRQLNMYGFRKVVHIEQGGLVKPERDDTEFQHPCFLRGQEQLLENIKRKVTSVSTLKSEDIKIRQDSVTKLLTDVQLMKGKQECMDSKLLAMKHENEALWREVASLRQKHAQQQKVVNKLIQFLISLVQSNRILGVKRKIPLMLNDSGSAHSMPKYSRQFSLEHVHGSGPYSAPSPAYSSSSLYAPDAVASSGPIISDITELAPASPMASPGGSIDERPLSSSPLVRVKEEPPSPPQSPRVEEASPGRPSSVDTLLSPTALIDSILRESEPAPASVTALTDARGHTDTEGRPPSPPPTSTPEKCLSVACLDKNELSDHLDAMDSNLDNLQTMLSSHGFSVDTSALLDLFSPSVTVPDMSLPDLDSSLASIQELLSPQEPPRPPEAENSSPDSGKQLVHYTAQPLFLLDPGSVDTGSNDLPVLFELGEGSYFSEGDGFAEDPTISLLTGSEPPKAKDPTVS
# Method in brief: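 HepG2 cells transiently transfected with multiple reporter transcription units under cis-regulatory promoter control, measuring endogenous transcription factor activity. After 24 h chemical exposure, reporter mRNA quantified by RT-PCR, fluorescent labelling, HpaI digestion and capillary electrophoresis; bidirectional fit versus DMSO.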
# [15] = ATG_PBREM_CIS: Attagene CIS-FACTORIAL HepG2 Assay for human Phenobarbital-responsive Enhancer Module (PBREM) (AID 2282955); details: HepG2 PBREM cis-reporter, Attagene multiplexed transcription; actives raise or lower the signal
# Method in brief: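 Readout: reporter mRNA, fluorescent RT-PCR fragments separated by capillary electrophoresis. System: HepG2 transiently transfected with cis-regulated reporter units. Exposure: 24 h. Analysis: bidirectional, DMSO baseline.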
# [16] = molecular target: Hepatocyte nuclear factor 3-beta (Homo sapiens) (UniProt Q9Y261); test: ATG_FoxA2_CIS: Attagene CIS-FACTORIAL HepG2 Assay for human Forkhead box A2 (FOXA2) (AID 2282942); details: HepG2 cis-reporter transcription factor activity, 24 h; actives raise or lower the signal
# Hepatocyte nuclear factor 3-beta (Homo sapiens), sequence (Q9Y261 whole entry, looked up, the tested form may be a part): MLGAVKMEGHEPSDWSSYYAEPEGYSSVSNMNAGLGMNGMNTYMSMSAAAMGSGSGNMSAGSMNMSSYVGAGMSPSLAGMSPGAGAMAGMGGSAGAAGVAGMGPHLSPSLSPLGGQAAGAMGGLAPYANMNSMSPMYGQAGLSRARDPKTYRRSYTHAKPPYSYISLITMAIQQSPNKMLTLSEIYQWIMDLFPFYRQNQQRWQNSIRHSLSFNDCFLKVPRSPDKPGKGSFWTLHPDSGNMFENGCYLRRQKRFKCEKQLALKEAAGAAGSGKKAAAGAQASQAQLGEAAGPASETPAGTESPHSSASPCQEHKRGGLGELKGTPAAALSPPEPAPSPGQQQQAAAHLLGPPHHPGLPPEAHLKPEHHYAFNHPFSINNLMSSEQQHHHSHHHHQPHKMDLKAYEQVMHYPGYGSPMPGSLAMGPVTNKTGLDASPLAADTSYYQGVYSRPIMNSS
# Method in brief: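 Fluorescence signal of reporter cDNA fragments, separated by capillary electrophoresis, reflects endogenous transcription factor activity in transfected HepG2 after 24 h. Both increases and decreases fitted against DMSO.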
# [17] = molecular target: Bile acid receptor (Homo sapiens) (UniProt Q96RI1); test: ATG_IR1_CIS: Attagene CIS-FACTORIAL HepG2 Assay for human Nuclear Receptor Subfamily 1 Group H Member 4 (NR1H4), IR1 submotif (AID 2282946); details: IR1 reporter transcription, actives raise or lower the signal
# Bile acid receptor (Homo sapiens), sequence (Q96RI1 whole entry, looked up): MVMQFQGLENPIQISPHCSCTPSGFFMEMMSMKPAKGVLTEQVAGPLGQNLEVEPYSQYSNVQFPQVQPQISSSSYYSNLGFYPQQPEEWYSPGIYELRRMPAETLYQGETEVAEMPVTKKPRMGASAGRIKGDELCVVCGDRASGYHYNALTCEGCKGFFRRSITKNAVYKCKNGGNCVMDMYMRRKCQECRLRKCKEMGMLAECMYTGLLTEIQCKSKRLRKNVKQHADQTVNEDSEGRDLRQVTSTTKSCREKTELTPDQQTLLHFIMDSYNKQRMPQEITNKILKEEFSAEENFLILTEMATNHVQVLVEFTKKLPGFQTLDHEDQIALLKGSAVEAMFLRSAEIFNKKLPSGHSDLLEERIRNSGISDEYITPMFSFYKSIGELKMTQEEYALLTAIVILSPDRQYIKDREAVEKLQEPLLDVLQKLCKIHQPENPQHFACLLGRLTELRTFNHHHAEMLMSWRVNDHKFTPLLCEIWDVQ
# Method in brief: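 Readout: reporter transcript levels by RT-PCR with fluorescent capillary electrophoresis, from HepG2 cells transiently transfected with multiplexed cis-regulated reporters and dosed 24 h. Gain- or loss-of-signal fitted versus DMSO negative control.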
# [18] = ATG_GRE_CIS: Attagene CIS-FACTORIAL HepG2 Assay for human Glucocorticoid Response Elements (GRE) (AID 2282947); details: HepG2 GRE cis-reporter, Attagene multiplex mRNA; actives raise or lower the signal
# Method in brief: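 Cells (HepG2) bearing transfected cis-promoter reporter transcription units were treated with chemical for 24 hours. Reporter mRNA was measured via RT-PCR with capillary electrophoresis, and activity was fitted in both directions relative to DMSO.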
# [19] = molecular target: Hypoxia-inducible factor 1-alpha (Homo sapiens) (UniProt Q16665); test: ATG_HIF1a_CIS: Attagene CIS-FACTORIAL HepG2 Assay for human Hypoxia Inducible Factor 1 (HIF1A) (AID 2282951); details: HepG2 Attagene cis-factorial HIF1a reporter transcription; actives raise or lower the signal
# Hypoxia-inducible factor 1-alpha (Homo sapiens), sequence (Q16665 whole entry, looked up): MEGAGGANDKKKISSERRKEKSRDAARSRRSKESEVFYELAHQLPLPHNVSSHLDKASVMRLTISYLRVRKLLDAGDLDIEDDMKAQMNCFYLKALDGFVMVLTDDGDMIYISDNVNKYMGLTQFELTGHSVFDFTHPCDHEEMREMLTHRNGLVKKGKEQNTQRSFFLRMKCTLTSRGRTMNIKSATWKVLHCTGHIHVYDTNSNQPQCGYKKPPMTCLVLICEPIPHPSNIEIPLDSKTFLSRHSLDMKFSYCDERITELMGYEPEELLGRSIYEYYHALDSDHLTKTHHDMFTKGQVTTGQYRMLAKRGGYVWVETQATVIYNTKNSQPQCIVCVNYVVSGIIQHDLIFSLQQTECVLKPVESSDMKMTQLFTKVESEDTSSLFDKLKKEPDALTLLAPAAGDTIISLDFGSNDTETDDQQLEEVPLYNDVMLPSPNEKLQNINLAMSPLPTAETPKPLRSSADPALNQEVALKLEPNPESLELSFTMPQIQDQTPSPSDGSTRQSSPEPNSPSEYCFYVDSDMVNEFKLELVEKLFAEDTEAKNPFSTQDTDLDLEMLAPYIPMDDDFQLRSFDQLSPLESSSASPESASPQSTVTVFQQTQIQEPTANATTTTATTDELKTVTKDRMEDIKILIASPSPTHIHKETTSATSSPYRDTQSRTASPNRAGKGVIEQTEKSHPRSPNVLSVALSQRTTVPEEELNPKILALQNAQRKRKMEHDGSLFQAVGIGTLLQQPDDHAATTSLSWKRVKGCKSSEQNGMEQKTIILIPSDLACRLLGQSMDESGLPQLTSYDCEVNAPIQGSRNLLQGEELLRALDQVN
# Method in brief: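 Endogenous-TF cis reporter readout, human HepG2 cells, 24 h incubation; mRNA detected via RT-PCR and capillary electrophoresis fluorescence; DMSO-normalised bidirectional fitting.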
# [20] = ATG_MRE_CIS: Attagene CIS-FACTORIAL HepG2 Assay for human Metal Responsive Element (MRE) (AID 2282954); details: HepG2 MRE cis-reporter transcription, Attagene multiplex; actives raise or lower the signal
# Method in brief: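 Cells were transfected with cis-promoter reporter transcription units, then dosed for 24 h. RNA was reverse-transcribed, amplified, fluorescently labelled and resolved by capillary electrophoresis, and activity was fitted in both directions relative to DMSO.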
compound,measurement,setting,value
Cc1[nH]c(=O)c(C#N)cc1-c1ccncc1,outcome,[1],inactive
same,outcome,[2],inactive
same,outcome,[3],inactive
same,outcome,[4],inactive
same,outcome,[5],inactive
same,outcome,[6],inactive
same,outcome,[7],inactive
same,outcome,[8],inactive
same,outcome,[9],inactive
same,outcome,[10],inactive
same,outcome,[11],inactive
same,outcome,[12],inactive
same,outcome,[13],inactive
same,outcome,[14],inactive
same,outcome,[15],inactive
CCCCCCOCCOCCO,outcome,[1],inactive
same,outcome,[2],inactive
same,outcome,[3],inactive
same,outcome,[4],inactive
same,outcome,[6],inactive
same,outcome,[16],inactive
same,outcome,[7],inactive
same,outcome,[8],inactive
same,outcome,[9],inactive
same,outcome,[17],inactive
same,outcome,[18],inactive
same,outcome,[10],inactive
same,outcome,[11],inactive
same,outcome,[12],inactive
same,outcome,[19],inactive
same,outcome,[13],inactive
same,outcome,[14],inactive
same,outcome,[20],inactive
CCCCC(CC)COC(=O)c1ccc(O)cc1 (stereo unspecified),outcome,[1],inactive
same,outcome,[2],inactive
same,outcome,[3],inactive
same,outcome,[4],inactive
same,outcome,[6],inactive
same,outcome,[16],inactive
same,outcome,[7],inactive
same,outcome,[8],inactive
same,outcome,[9],inactive
same,outcome,[17],inactive
same,outcome,[18],inactive
same,outcome,[10],inactive
same,outcome,[11],inactive
same,outcome,[12],inactive
same,outcome,[19],inactive
same,outcome,[13],inactive
same,outcome,[14],inactive
same,outcome,[20],inactive
IC(I)I,outcome,[1],inactive
same,outcome,[2],inactive
same,outcome,[3],inactive
same,outcome,[4],inactive
same,outcome,[6],inactive
same,outcome,[16],inactive
same,outcome,[7],inactive
same,outcome,[8],inactive
same,outcome,[9],inactive
same,outcome,[17],inactive
same,outcome,[18],inactive
same,outcome,[10],inactive
same,outcome,[11],inactive
same,outcome,[12],inactive
same,outcome,[19],inactive
same,outcome,[13],inactive
same,outcome,[14],inactive
same,outcome,[20],inactive
NC(=S)NNC(N)=S,outcome,[1],inactive
same,outcome,[2],inactive
same,outcome,[3],inactive
same,outcome,[4],inactive
same,outcome,[6],inactive
same,outcome,[16],inactive
same,outcome,[7],inactive
same,outcome,[8],inactive
same,outcome,[9],inactive
same,outcome,[17],inactive
same,outcome,[18],inactive
same,outcome,[10],inactive
same,outcome,[11],inactive
same,outcome,[12],inactive
same,outcome,[19],inactive
same,outcome,[13],inactive
same,outcome,[14],inactive
same,outcome,[20],inactive
Cc1cc(C)nc(NS(=O)(=O)c2ccc(N)cc2)n1,outcome,[1],inactive
same,outcome,[2],inactive
same,outcome,[3],inactive
same,outcome,[4],inactive
same,outcome,[6],inactive
same,outcome,[16],inactive
same,outcome,[7],inactive
same,outcome,[8],inactive
same,outcome,[9],inactive
same,outcome,[17],inactive
same,outcome,[18],inactive
same,outcome,[10],inactive
same,outcome,[11],inactive
same,outcome,[12],inactive
same,outcome,[19],inactive
same,outcome,[13],inactive
same,outcome,[14],inactive
same,outcome,[20],inactive
same,outcome,[15],inactive
CN(c1nccc(=O)[nH]1)C1CCN(c2nc3ccccc3n2Cc2ccc(F)cc2)CC1,outcome,[1],inactive
same,outcome,[2],inactive
same,outcome,[3],inactive
same,outcome,[4],inactive
same,outcome,[5],inactive
same,outcome,[16],inactive
same,outcome,[7],inactive
same,outcome,[9],inactive
same,outcome,[10],inactive
same,outcome,[11],inactive
same,outcome,[12],inactive
same,outcome,[19],inactive
same,outcome,[13],inactive
same,outcome,[14],inactive
same,AC50,[20],26.7 µM (active)
same,outcome,[15],inactive
C1CCCCC1,outcome,[1],inactive
same,outcome,[2],inactive
same,outcome,[3],inactive
same,outcome,[4],inactive
same,outcome,[6],inactive
same,outcome,[16],inactive
same,outcome,[7],inactive
same,outcome,[8],inactive
same,outcome,[9],inactive
same,outcome,[17],inactive
same,outcome,[18],inactive
same,outcome,[10],inactive
same,outcome,[11],inactive
same,outcome,[12],inactive
same,outcome,[19],inactive
same,outcome,[13],inactive
same,outcome,[14],inactive
same,outcome,[20],inactive
same,outcome,[15],inactive
